# Assays:
# Assay in all cases: DAPPL (digital affinity profiling via proximity ligation, sequencing); 10 mM Tris-HCl pH 7.5, 50 mM NaCl, 1 mM DTT, 4% glycerol, room temperature, 30 min; GST-TFs on glutathione beads, 16-mer random dsDNA library, 0.1% formaldehyde crosslink after washing; high values mean tight binding
# Conditions in all cases: protein: recombinant; tags: N-terminal GST; dsDNA, one strand shown
# ELK1 = target: T1, ELK1 (Homo sapiens, UniProt P19419 1-428)
# T1 sequence: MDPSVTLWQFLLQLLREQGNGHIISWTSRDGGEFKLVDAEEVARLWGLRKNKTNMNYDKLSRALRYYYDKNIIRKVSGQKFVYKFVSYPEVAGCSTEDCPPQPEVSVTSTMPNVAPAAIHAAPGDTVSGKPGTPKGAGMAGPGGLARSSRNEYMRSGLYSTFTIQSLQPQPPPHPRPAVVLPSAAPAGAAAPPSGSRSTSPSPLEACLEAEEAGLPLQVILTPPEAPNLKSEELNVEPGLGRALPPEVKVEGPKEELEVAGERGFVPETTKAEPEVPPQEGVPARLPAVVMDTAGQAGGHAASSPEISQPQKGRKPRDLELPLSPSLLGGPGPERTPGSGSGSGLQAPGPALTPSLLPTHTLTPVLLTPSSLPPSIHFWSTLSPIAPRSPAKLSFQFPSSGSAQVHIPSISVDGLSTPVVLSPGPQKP
# Procedure, shortened: (§1)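 GST fusions of human transcription factors were expressed in yeast and captured with glutathione beads. Once given DNA barcodes and pooled alongside a tag-only sample, they were incubated for 30 min at room temperature with 200 nmole of a random double-stranded 16-mer DNA library in Tris/NaCl/DTT/glycerol buffer, then washed, crosslinked (0.1% formaldehyde), proximity-ligated, PCR-amplified and sequenced on an Illumina NextSeq500. The binding signal of each hexamer is its read frequency for a factor divided by its frequency for the tag-only sample.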
# GABPA = target: T2, GABPA (Homo sapiens, UniProt Q06546 1-454)
# T2 sequence: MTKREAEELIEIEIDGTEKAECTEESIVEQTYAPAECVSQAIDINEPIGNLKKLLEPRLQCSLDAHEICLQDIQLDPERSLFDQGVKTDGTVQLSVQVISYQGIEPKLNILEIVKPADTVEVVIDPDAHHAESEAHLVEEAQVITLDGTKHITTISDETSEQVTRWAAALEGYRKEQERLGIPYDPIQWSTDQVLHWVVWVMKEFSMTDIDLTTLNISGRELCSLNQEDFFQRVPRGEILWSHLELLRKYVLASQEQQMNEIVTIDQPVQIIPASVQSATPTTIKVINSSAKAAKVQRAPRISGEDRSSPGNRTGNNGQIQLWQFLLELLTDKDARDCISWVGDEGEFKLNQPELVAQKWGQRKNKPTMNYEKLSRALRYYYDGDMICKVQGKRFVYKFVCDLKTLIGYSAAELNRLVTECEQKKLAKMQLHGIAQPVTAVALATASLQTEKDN
# Procedure, shortened: as §1
# ERG = target: T3, ERG (Homo sapiens, UniProt P11308 1-479)
# T3 sequence: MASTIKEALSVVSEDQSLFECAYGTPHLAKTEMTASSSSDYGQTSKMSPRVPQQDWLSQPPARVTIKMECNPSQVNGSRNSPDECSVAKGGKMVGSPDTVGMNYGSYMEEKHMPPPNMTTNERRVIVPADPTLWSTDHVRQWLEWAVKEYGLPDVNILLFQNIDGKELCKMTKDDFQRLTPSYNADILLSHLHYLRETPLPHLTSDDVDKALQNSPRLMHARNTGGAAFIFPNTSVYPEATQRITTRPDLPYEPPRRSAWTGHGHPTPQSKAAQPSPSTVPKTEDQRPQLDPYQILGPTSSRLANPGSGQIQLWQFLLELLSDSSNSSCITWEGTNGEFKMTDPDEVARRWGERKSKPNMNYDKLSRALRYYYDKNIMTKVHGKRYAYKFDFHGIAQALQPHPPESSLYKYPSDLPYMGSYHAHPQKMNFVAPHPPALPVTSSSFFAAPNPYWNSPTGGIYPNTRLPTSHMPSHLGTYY
# Procedure, shortened: as §1
# ELF1 = ELF1 (Homo sapiens, UniProt P32519 1-619)
# ELF1, sequence (P32519 whole entry): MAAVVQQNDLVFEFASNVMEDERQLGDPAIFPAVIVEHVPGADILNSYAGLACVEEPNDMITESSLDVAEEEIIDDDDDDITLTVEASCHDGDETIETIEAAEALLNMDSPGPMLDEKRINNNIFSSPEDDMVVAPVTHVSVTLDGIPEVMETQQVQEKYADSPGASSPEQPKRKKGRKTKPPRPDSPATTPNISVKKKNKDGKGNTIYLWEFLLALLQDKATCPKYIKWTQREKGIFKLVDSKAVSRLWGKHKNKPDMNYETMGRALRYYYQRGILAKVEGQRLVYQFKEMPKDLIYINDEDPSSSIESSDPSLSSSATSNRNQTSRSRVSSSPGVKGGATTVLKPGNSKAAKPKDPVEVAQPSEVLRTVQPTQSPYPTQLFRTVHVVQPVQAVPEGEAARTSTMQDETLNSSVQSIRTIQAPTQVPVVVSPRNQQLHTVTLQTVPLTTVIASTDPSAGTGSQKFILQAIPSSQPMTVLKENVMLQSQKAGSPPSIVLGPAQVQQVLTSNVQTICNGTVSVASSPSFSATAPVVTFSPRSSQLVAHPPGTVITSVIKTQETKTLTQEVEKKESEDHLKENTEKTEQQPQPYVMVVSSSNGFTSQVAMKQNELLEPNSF
# Procedure, shortened: as §1
# SPIB = SPIB (Homo sapiens, UniProt Q01892 1-262)
# SPIB, sequence (Q01892 whole entry): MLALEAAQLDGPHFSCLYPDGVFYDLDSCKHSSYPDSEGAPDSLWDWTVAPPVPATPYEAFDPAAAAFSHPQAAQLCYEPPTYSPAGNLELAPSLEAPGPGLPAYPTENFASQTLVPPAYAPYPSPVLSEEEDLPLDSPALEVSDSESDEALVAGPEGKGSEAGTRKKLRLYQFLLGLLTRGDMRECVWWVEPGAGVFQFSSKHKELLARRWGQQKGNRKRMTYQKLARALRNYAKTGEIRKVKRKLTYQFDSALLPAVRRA
# Procedure, shortened: as §1
# ELK3 = target: T4, ELK3 (Homo sapiens, UniProt P41970 1-407)
# T4 sequence: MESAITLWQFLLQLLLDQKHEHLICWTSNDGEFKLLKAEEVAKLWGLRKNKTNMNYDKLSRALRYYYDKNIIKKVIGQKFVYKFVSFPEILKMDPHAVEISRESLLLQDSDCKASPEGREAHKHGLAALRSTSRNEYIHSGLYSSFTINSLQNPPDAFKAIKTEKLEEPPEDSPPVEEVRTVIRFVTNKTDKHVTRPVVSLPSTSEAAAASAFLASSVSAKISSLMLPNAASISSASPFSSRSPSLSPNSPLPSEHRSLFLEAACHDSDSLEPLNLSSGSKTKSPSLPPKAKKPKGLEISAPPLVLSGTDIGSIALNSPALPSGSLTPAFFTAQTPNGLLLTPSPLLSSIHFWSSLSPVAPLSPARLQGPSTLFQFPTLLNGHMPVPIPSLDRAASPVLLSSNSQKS
# Procedure, shortened: as §1
# FEV = target: T5, FEV (Homo sapiens, UniProt Q99581 1-238)
# T5 sequence: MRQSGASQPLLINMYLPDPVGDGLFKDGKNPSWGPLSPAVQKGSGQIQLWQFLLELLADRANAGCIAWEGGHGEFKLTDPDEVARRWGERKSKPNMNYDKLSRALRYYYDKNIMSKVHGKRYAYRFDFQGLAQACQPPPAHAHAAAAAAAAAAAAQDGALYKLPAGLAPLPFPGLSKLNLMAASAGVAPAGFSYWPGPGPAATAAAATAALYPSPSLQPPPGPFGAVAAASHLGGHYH
# Procedure, shortened: as §1
# ETV5 = ETV5 (Homo sapiens, UniProt P41161 1-510)
# ETV5, sequence (P41161 whole entry): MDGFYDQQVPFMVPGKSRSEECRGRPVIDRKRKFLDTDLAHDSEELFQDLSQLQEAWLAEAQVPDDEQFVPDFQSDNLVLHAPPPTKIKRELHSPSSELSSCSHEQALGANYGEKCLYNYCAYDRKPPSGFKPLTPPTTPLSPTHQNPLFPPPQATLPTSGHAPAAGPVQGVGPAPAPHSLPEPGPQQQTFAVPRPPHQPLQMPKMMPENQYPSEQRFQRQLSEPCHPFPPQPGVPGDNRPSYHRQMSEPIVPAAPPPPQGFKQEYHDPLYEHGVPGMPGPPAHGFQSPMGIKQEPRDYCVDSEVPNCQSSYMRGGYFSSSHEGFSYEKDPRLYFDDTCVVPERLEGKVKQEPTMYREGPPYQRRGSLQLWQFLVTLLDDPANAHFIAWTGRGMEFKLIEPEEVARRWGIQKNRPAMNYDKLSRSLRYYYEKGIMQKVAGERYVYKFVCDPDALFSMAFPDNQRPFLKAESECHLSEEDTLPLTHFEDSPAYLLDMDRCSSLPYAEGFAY
# Procedure, shortened: as §1
# ELF4 = ELF4 (Homo sapiens, UniProt Q99607 1-663)
# ELF4, sequence (Q99607 whole entry): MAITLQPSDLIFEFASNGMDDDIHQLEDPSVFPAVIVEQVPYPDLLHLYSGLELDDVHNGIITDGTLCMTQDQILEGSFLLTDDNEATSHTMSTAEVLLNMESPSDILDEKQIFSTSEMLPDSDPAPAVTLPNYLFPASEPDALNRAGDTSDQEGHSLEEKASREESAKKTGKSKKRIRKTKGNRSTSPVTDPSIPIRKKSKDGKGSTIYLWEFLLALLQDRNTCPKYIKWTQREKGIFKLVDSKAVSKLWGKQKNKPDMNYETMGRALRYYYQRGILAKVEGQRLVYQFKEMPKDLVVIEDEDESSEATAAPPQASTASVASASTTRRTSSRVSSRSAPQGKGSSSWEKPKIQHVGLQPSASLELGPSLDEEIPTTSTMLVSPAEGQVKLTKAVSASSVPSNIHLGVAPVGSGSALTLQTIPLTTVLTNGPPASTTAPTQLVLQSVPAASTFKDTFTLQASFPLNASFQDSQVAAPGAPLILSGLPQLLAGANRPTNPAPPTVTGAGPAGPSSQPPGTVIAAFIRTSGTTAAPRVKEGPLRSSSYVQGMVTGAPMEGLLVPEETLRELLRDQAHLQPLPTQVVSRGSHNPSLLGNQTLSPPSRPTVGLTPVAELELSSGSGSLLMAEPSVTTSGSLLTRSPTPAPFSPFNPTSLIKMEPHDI
# Procedure, shortened: as §1
# ELF3 = target: T6, ELF3 (Homo sapiens, UniProt P78545 1-371)
# T6 sequence: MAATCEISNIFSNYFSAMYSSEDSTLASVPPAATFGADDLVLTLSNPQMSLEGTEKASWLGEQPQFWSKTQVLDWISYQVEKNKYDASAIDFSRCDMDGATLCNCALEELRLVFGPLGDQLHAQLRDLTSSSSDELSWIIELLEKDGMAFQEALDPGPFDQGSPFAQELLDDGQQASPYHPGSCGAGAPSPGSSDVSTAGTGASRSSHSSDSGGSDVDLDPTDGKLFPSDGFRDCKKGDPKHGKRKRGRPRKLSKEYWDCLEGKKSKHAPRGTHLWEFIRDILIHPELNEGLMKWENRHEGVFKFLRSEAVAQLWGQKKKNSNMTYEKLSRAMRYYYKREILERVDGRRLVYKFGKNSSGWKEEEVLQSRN
# Procedure, shortened: as §1
# ETV1 = ETV1 (Homo sapiens, UniProt P50549 1-477)
# ETV1, sequence (P50549 whole entry): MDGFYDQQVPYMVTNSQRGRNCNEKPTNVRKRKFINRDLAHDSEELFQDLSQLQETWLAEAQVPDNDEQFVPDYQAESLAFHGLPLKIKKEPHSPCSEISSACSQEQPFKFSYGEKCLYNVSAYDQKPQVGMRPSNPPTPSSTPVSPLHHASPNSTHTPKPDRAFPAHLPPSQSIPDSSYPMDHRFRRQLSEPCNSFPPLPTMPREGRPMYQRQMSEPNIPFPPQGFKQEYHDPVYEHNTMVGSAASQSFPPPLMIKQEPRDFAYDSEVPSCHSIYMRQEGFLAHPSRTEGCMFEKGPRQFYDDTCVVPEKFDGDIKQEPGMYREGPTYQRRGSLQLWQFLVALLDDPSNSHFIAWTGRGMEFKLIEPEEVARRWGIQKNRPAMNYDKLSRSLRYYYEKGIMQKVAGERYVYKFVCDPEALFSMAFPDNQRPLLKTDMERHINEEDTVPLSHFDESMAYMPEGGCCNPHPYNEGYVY
# Procedure, shortened: as §1
# ETV3L = target: T7, ETV3L (Homo sapiens, UniProt Q6ZN32 1-361)
# T7 sequence: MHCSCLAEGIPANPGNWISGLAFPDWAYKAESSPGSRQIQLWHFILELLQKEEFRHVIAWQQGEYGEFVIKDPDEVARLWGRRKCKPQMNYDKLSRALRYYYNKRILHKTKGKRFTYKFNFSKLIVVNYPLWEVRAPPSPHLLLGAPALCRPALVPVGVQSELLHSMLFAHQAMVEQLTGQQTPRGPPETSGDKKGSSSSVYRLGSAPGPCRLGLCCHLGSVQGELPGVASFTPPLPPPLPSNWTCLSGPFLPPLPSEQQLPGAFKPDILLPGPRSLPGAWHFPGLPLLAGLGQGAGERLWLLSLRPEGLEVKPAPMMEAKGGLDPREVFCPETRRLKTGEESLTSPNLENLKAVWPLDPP
# Procedure, shortened: as §1
# ETS2 = target: T8, ETS2 (Homo sapiens, UniProt P15036 1-469)
# T8 sequence: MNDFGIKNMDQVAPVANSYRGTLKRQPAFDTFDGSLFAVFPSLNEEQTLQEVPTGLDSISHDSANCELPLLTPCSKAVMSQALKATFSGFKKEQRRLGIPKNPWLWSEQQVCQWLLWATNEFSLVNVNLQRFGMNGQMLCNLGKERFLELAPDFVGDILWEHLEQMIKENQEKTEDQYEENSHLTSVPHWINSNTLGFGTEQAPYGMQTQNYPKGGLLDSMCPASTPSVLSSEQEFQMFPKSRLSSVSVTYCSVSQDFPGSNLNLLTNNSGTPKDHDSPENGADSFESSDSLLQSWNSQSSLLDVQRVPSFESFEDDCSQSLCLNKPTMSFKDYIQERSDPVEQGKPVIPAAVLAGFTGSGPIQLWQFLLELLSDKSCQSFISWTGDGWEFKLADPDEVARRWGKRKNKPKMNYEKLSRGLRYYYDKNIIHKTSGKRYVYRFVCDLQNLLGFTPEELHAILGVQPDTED
# Procedure, shortened: as §1
# SPDEF = target: T9, SPDEF (Homo sapiens, UniProt O95238 1-335)
# T9 sequence: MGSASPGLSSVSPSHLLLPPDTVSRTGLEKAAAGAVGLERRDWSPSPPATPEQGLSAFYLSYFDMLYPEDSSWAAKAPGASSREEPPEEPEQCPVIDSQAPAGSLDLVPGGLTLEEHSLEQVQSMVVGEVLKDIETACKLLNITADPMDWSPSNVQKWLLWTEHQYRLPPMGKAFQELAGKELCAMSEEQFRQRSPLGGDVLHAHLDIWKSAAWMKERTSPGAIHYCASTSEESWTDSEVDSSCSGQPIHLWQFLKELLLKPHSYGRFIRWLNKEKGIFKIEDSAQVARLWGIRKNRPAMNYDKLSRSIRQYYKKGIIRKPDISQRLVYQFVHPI
# Procedure, shortened: as §1
# ETV7 = target: T10, ETV7 (Homo sapiens, UniProt Q9Y603 1-341)
# T10 sequence: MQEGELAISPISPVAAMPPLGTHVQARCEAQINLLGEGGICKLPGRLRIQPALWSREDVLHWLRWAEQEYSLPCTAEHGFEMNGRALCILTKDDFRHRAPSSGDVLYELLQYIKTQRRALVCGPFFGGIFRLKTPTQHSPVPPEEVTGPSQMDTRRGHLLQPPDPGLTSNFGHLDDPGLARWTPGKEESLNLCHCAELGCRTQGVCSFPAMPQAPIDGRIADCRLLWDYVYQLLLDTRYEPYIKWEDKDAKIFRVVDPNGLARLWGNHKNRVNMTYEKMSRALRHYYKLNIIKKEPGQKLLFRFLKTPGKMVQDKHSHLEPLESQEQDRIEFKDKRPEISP
# Procedure, shortened: as §1
# ETV3 = target: T11, ETV3 (Homo sapiens, UniProt P41162-2 1-143)
# T11 sequence: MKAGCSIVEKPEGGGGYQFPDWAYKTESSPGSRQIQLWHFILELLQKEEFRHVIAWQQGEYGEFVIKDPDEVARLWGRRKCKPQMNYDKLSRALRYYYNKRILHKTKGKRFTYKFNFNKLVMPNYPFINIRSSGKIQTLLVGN
# Procedure, shortened: as §1
# ETV6 = ETV6 (Homo sapiens, UniProt P41212 1-452)
# ETV6, sequence (P41212 whole entry): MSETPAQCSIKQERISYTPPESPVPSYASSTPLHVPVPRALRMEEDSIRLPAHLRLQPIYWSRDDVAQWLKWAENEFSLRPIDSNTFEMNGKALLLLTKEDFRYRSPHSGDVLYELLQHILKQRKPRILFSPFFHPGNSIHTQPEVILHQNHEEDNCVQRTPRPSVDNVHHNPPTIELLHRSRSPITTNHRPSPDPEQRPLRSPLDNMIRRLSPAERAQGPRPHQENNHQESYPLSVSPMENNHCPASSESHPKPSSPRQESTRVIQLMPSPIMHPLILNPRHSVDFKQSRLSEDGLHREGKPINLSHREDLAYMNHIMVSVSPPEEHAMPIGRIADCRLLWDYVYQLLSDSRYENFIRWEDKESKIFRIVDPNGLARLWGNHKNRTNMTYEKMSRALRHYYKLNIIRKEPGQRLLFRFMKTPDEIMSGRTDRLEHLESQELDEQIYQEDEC
# Procedure, shortened: as §1
sequence,measurement,setting,value
GTTACC,binding signal,ELK1,"1.16 fold enrichment (6-mer frequency, TF over GST control)"
same,binding signal,GABPA,"1.05 fold enrichment (6-mer frequency, TF over GST control)"
same,binding signal,ERG,"1.04 fold enrichment (6-mer frequency, TF over GST control)"
same,binding signal,ELF1,"1.04 fold enrichment (6-mer frequency, TF over GST control)"
same,binding signal,SPIB,"1.14 fold enrichment (6-mer frequency, TF over GST control)"
same,binding signal,ELK3,"1.08 fold enrichment (6-mer frequency, TF over GST control)"
same,binding signal,FEV,"1.07 fold enrichment (6-mer frequency, TF over GST control)"
same,binding signal,ETV5,"1.06 fold enrichment (6-mer frequency, TF over GST control)"
same,binding signal,ELF4,"1.07 fold enrichment (6-mer frequency, TF over GST control)"
same,binding signal,ELF3,"1.06 fold enrichment (6-mer frequency, TF over GST control)"
same,binding signal,ETV1,"1.08 fold enrichment (6-mer frequency, TF over GST control)"
same,binding signal,ETV3L,"1.04 fold enrichment (6-mer frequency, TF over GST control)"
same,binding signal,ETS2,"1.09 fold enrichment (6-mer frequency, TF over GST control)"
same,binding signal,SPDEF,"1.03 fold enrichment (6-mer frequency, TF over GST control)"
same,binding signal,ETV7,"1.02 fold enrichment (6-mer frequency, TF over GST control)"
same,binding signal,ETV3,"1.03 fold enrichment (6-mer frequency, TF over GST control)"
same,binding signal,ETV6,"1.03 fold enrichment (6-mer frequency, TF over GST control)"

# — paper PMC7862700, “An all-to-all approach to the identification of sequence-specific readers for epigenetic DNA modifications on cytosine”
